Test results from PubChem BioAssay AID2110 (National Center for Advancing Translational Sciences (NCATS), 2009).
Inconclusive results are not listed. The source made the active and inactive calls. The call rests on the fitted dose curve; in most records, active means well fitted curve in either direction with a large enough effect; inconclusive means small, poorly fitted or top-dose-only effect; inactive means no such curve, though single readings can be large or run the other way.

target: Lysosomal alpha-glucosidase (Homo sapiens) (UniProt P10253); test: Confirmation of Inhibitors and Activators of Purified Human alpha-Glucosidase Using an Alternate Red Fluorescent Susbtrate; settings: purified enzyme, red fluorogenic substrate; series mostly up to 63.4 µM
Source text: NIH Chemical Genomics Center [NCGC]
NIH Molecular Libraries Probe Production centers Network [MLPCN]
Assay Submitter (PI): Wei Zheng
Alpha-glucosidase is responsible for hydrolysis of terminal, non-reducing 1,4-linked alpha-D-glucose residues with release of alpha-D-glucose. It is a lysosomal hydrolase that is required for the degradation of a small percentage (1-3%) of cellular glycogen in human. Deficiency of this enzyme results in glycogen-storage disease type II (GSDII), also referred to as Pompe disease, an autosomal recessive disorder. Structurally normal glycogen is accumulated in lysosomes and cytoplasm in affected patients, primarily in muscle tissues. Excessive glycogen storage within lysosomes may interrupt normal functioning of other organelles and leads to cellular injury. In turn, this leads to enlargement and dysfunction of the entire organ involved (eg, cardiomyopathy and muscle weakness).
It has reported that the improper folding and trafficking of alpha-glucosidase resultinged from the genetic mutations may account for a significant number of Pomrope patients. […] We optimized this alpha-glucosidase assay in 1536-well plate format for identifying the novel small molecule inhibitors with the structures other than the sugar analogs in order to develop the new pharmacological chaperones. This assay attempted to confirm hits from the primary screening using an alternate fluor than the primary screen used.
NCGC Assay Protocol Summary:
This is a fluorogenic enzyme assay with resorufin-alpha-D-pyranoside as the substrate and recombinant human alpha-glucosidase as the enzyme preparation. Upon the hydrolysis of this fluorogenic substrate, the resulting product, resorufin, can be excited at 573 nm and emits at 610 nm which can be detected by a standard fluorescence plate reader. Data were normalized to the controls for basal activity (without enzyme) and 100% activity (with enzyme). The AC50 values were determined from concentration-response data modeled with the standard Hill equation.
Assay buffer: 50 mM citric acid (titrated with potassium phosphate to pH 5.0), 0.005% Tween-20, pH 5.0. (pH 5.0 is an optimal condition for this enzyme assay)
1536-well assay protocol for the human alpha-glucosidase:
(1) Add 2 ul/well of enzyme (4 nM final)
(2) Add 23 nL compounds in DMSO solution. The final titration was 0.7 nM to 77 uM.
(3) Add 1 ul of substrate (400 uM final)
(4) Incubate at room temperature for 20 min.
(5) Add 2 ul stop solution (1M NaOH and 1M Glycine mixture, pH 10)
(6) Detect the assay plate in a ViewLux plate reader (PerkinElmer) with Ex=365 nm and Em=440nm.
Keywords: Alpha-glucosidase, Pompe Disease, pharmacological chaperone, chaperone therapy, high throughput screening, alpha-glucosidase inhibitor, MLSMR, MLSCN, NIH Roadmap, qHTS and NCGC

| SMILES | Potency |
| --- | --- |
| CCCN1CNc2c(c(=O)[nH]c(=O)n2CCc2ccc(OC)c(OC)c2)C1 | 14.1 µM (active) |
| CCCN1CNc2c(c(=O)[nH]c(=S)n2CCc2ccc(OCC)c(OCC)c2)C1 | 1.78 µM (active) |
| CC(=O)c1ccc(N2CCN(S(=O)(=O)c3ccc4c(c3)C(Cl)(Cl)C(=O)N4)CC2)cc1 | 41.1 µM [inhibitor] (active) |
| O=C1Cc2cc(S(=O)(=O)N3CCN(c4cccc(C(F)(F)F)c4)CC3)ccc2N1 | 14.9 µM [inhibitor] (active) |
| O=Cc1ccc(N2CCN(S(=O)(=O)c3ccc4c(c3)CC(=O)N4)CC2)cc1 | 4.11 µM [inhibitor] (active) |
| CCCN1CNc2c(c(=O)[nH]c(=S)n2Cc2ccc(OC)c(OC)c2)C1 | 2.82 µM (active) |
| CCCN1CNc2c(c(=O)[nH]c(=S)n2CCc2ccc(Cl)cc2)C1 | 11.2 µM (active) |
| CCCN1CNc2c(c(=O)[nH]c(=S)n2CCc2ccc(C)c(C)c2)C1 | 1.12 µM (active) |
| CCCN1CNc2c(c(=O)[nH]c(=S)n2CCCc2ccccc2)C1 | 31.6 µM (active) |
| OCC1NCC(O)C(O)C1O (stereo not given) | inactive |
| CC(=O)c1ccc(N2CCN(S(=O)(=O)c3ccc4c(c3)CCC(=O)N4)CC2)cc1 | inactive |
| CCCN1CNc2c(c(=O)[nH]c(=S)n2CCc2cc(C)cc(C)c2)C1 | 3.16 µM (active) |
| COc1ccc(CCc2c[nH]c(=O)c3cncnc23)cc1OC | inactive |
| COc1ccc(N2CCN(S(=O)(=O)c3ccc4c(c3)CC(=O)N4)CC2)cc1 | 18.8 µM [inhibitor] (active) |
| COc1ccc(CCn2c3c(c(=O)[nH]c2=S)CN(Cc2ccccc2)CN3)cc1OC | 1.78 µM (active) |
| CCCN1CNc2c(c(=O)[nH]c(=S)n2CCc2cccc(OC)c2OC)C1 | 10 µM (active) |
| COc1ccc(CCn2c3c(c(=O)[nH]c2=S)CN(C(C)C)CN3)cc1OC | 11.2 µM (active) |
| COc1ccc(CCn2c3c(c(=O)[nH]c2=S)CN(c2ccccc2)CN3)cc1OC | 7.94 µM (active) |
| CCCN1CNc2c(c(=O)[nH]c(=S)n2CCc2cccc(Cl)c2Cl)C1 | 0.158 µM (active) |
| COc1ccc(CCn2c(=S)[nH]c(=O)c3[nH]cnc32)cc1OC | inactive |

| SMILES | Potency |
| --- | --- |
| O=c1[nH]cc(C#Cc2ccccc2)c2ncncc12 | inactive |
| CC(=O)c1ccc(N2CCN(S(=O)(=O)c3ccc4c(c3)CC(C)N4C(C)=O)CC2)cc1 (stereo not given) | inactive |
| COc1ccc(CCn2c(=S)[nH]c(=O)c3nccnc32)cc1OC | inactive |
| N#CC(=C(\N)Sc1ccccc1N)/C(C#N)=C(/N)Sc1ccccc1N | 44.7 µM (active) |
| OCCNc1nc(-c2cccs2)nc2ccccc12 | inactive |
| CCCN1CNc2c(c(=O)[nH]c(=S)n2CCc2cc(OC)cc(OC)c2)C1 | 0.708 µM (active) |
| O=C1Cc2cc(S(=O)(=O)N3CCN(c4ccc(O)cc4)CC3)ccc2N1 | 2.37 µM [inhibitor] (active) |
| CCCN1CNc2c(c(=O)[nH]c(=S)n2CCc2ccc(OC)cc2)C1 | 6.31 µM (active) |
| CC(=O)c1ccc(N2CCN(S(=O)(=O)c3ccc4[nH]c(=O)oc4c3)CC2)cc1 | inactive |
| CC(=O)c1ccc(N2CCN(S(=O)(=O)c3ccc(N4CCCC4=O)cc3)CC2)cc1 | inactive |
| CCCN1CNc2c(c(=O)[nH]c(=S)n2CCC(C)C)C1 | inactive |
| CCCN1CNc2c(c(=O)[nH]c(=S)n2CCc2ccc(Cl)c(Cl)c2)C1 | 2.24 µM (active) |
| O=C1Cc2cc(S(=O)(=O)N3CCN(c4ccc([N+](=O)[O-])cc4)CC3)ccc2N1 | 3.26 µM [inhibitor] (active) |
| CCCN1CNc2c(c(=O)[nH]c(=S)n2CCC(C)(C)C)C1 | inactive |
| CC(=O)c1ccc(N2CCN(S(=O)(=O)c3ccc4c(c3)CCCN4C(C)=O)CC2)cc1 | inactive |
| CC(=O)c1ccc(N2CCN(C(=O)c3ccc4c(c3)CCC(=O)N4)CC2)cc1 | inactive |
| CCCN1CNc2c(c(=O)[nH]c(=S)n2CCc2ccccc2OC)C1 | 11.2 µM (active) |
| CC(=O)Nc1ccc(S(=O)(=O)N2CCN(c3ccc(C(C)=O)cc3)CC2)cc1 | inactive |
| N#Cc1ccc(N2CCN(S(=O)(=O)c3ccc4c(c3)CC(=O)N4)CC2)cc1 | 3.26 µM [inhibitor] (active) |
| O=S(=O)(c1ccc(Cl)cc1)N1CCN(c2nc(Nc3cc(Cl)ccc3O)nc3ccccc23)CC1 | inactive |
